Hits are enriched below; roughly 6.3% of the tested compounds scored in any of these assays.
Mdm2 MdmX PPI: inhibitors of human Mdm2/MdmX interaction; SaOS-2 split-luciferase Mdm2/MdmX complementation, luminescence; inhibition, % at 8 µM; 3% of 330,000 active; O15151+Q00987;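 active means inhibition of at least 50% at 8 µM in the primary screen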
tim10-1 inh: growth inhibitors of tim10-1 mutant yeast; AID 463190; inhibition, % at 20 µM; 2.2% of 330,000 active; S. cerevisiae tim10-1 ts strain growth, BacTiter-Glo, 24 h;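 active means inhibition of at least 40%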;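 further: mutant grown at 25 °C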
MPTP block: inhibitors of mitochondrial permeability transition pore | AID 602449 | isolated mouse mitochondria, Ca2+ swelling absorbance, 30 min | 1.4% of 360,000 active | inhibition, % at 10 µM;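 active means inhibition of 50% or more, scaled per plate between neutral and stimulator controls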
tim23-1 inh: tim23-1 yeast growth inhibition. inhibition, % at 20 µM. S. cerevisiae tim23-1 growth, BacTiter-Glo luminescence, 24 h. 1.3% of 330,000 active. AID 463212;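 active means growth inhibition of the mutant yeast at or above 50%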;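 further: temperature-sensitive mutant grown at 25 °C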
TIM10 inh: TIM10 yeast growth inhibition | inhibition, % at 10 µM | AID 463195 | 1.4% of 330,000 active | S. cerevisiae TIM10 strain growth, BacTiter-Glo luminescence, 24 h;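 active means inhibition of 40% or more at the single tested concentration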;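 further: wild-type TIM10 isogenic control strain grown at permissive 25 °C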
tim10-1 conf: tim10-1 yeast growth inhibition, confirmed. S. cerevisiae tim10-1 ts strain growth, BacTiter-Glo, 24 h. shares compounds with tim10-1 inh. inhibition, % at 20 µM. AID 463213. 56% of 7,400 active;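 active means inhibition of yeast growth at or above a set limit in either of two repeat tests at 20 µM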;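 further: tim10-1 mutant grown at permissive 25 °C to find synthetic lethal compounds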
Of the large screens only hits and unclear results are named; the others gave an inactive call (follow-up assays come after a bar, where shown).

CC(C)N1CCC1(C)C(=O)Nc1nccc2cccnc12 (stereo unspecified)	none (no result: Mdm2 MdmX PPI, tim10-1 inh, tim23-1 inh, TIM10 inh)
Cc1c(C#N)c2n(c1C)CCCC(=O)N2	none (no result: Mdm2 MdmX PPI, tim10-1 inh, tim23-1 inh, TIM10 inh)
O=C(C1CCN(C2CC(=O)N(c3cccc(Cl)c3)C2=O)CC1)N1CCCC1 (stereo unspecified)	tim10-1 inh 55 | tim10-1 conf 47
CC(C)(C)OC(=O)N1CCC[C@H]1c1nnc(SCc2ccc(Cl)cc2Cl)o1	tim10-1 inh 40 | tim10-1 conf inactive
Cc1ccc(C(O)P(=O)(OCCC(C)C)c2ccc(N(C)C)cc2)cc1 (stereo unspecified)	tim10-1 inh 41 | tim10-1 conf inactive
COc1ccc(-c2nnc(OC)c3ccccc23)cc1	none
COc1ccc(C2=NN(C(C)=O)CC2c2cccc([N+](=O)[O-])c2)cc1 (stereo unspecified)	tim10-1 inh 43 | tim10-1 conf inactive
Cc1ccccc1SCC(=O)Nc1cccc(C#N)c1	tim10-1 inh 44 | tim10-1 conf inactive
Cc1ccc(-c2nn3c(C)nnc3c3ccccc23)cc1S(=O)(=O)N1CCN(CCO)CC1	tim10-1 inh 44 | tim10-1 conf inactive
Cc1ccc(N2C(=O)C3C4C=CC(CNC(=S)Nc5cccc(Cl)c5)(O4)C3C2=O)cc1 (stereo unspecified)	tim10-1 inh 44 | tim10-1 conf 50
CCOc1ccc(-c2cc(C(=O)Nc3cccc(C(F)(F)F)c3)[nH]n2)c(C)c1	none (no result: Mdm2 MdmX PPI, tim10-1 inh, tim23-1 inh, TIM10 inh)
CC(O)(c1ccc(F)c(F)c1)c1nc(-c2ccccc2)cs1 (stereo unspecified)	none (no result: Mdm2 MdmX PPI, tim10-1 inh, tim23-1 inh, TIM10 inh)
O=C(CCNc1ccc(Cl)c(C(F)(F)F)c1)c1ccco1	tim10-1 inh 43 | tim10-1 conf inactive
NC(=O)CSc1nnc(-c2ccco2)n1-c1ccc(F)cc1	none (no result: Mdm2 MdmX PPI, tim10-1 inh, tim23-1 inh, TIM10 inh)
Cc1ccc(-c2[nH]nc3c2C(C)C(C#N)=C(N)O3)cc1 (stereo unspecified)	tim10-1 inh 40 | tim10-1 conf 32
CCCC(=O)NC(=S)Nc1ccc(Cl)cn1	tim10-1 inh 45.1 | tim10-1 conf 31.9
COCCCNC(=S)N1CCN(c2nc(-c3ccc(F)cc3)cs2)CC1	tim10-1 inh 44 | tim10-1 conf 33
COc1ccc(-c2csc(C(O)c3ccc(F)cc3)n2)cn1 (stereo unspecified)	none (no result: Mdm2 MdmX PPI, tim10-1 inh, tim23-1 inh, TIM10 inh)
CCCCS/C(=C(/C#N)C(N)=O)c1cc2c([nH]1)CCCC2	tim10-1 inh 45 | tim10-1 conf 38
CCOC(=O)CC(NC(=O)c1cccc2c1C(=O)N(Cc1cccnc1)C2)c1ccc(OCC)c(OC)c1 (stereo unspecified)	none
CCN(CC)C1CC(=O)N(c2cccc(Cl)c2)C1=O (stereo unspecified)	tim10-1 inh 45 | tim10-1 conf 56
CCCCn1c(-c2ccc(Cl)c(Cl)c2)nc2cc3[nH]c(=O)c(C(C)C)nc3cc21	none
CCCC(C)(C)C(=O)N1CCC1(C)C(=O)Nc1ccc2c(c1)OCCO2 (stereo unspecified)	none (no result: Mdm2 MdmX PPI, tim10-1 inh, tim23-1 inh, TIM10 inh)
CC(C)c1cc(-c2cc(C(=O)NCc3ccccc3)on2)nc(NCC2CC2)n1	tim10-1 inh 44 | tim10-1 conf inactive
Cc1ccc(-c2nn(CCC#N)cc2C=C(C#N)C#N)cc1	tim10-1 inh 45 | tim10-1 conf inactive
CCC(CC)C(=O)Nc1ccc([N+](=O)[O-])cn1	none
CCN(CC)CCN(C(=O)c1ccc2c(c1)OCCO2)c1nc2ccc(C)cc2s1	tim10-1 inh 44 | tim10-1 conf inactive
O=C(CCNc1ccc(F)c(Cl)c1)c1ccco1	none
COc1ccc(Nc2nc(C(=O)NCc3ccco3)cs2)cc1	none
O=C(c1cn(-c2ccccc2)nc1-c1ccncc1)n1nnc2ccccc21	tim10-1 inh 53 | tim10-1 conf 39
COc1ccc(N2C(=O)CC(Sc3nc4ccccc4s3)C2=O)cc1 (stereo unspecified)	tim10-1 inh 41 | tim10-1 conf 33
COC(=O)c1ccc(COc2cccn3c(N(C)C(=O)CCC4CCCC4)c(C)nc23)cc1	none (no result: Mdm2 MdmX PPI, tim10-1 inh, tim23-1 inh, TIM10 inh)
CCSC1(SCC)N=C(N)C2(C#N)C(c3ccccc3)NC3=C(CCC3)C12C#N (stereo unspecified)	none
O=C(Nc1nc2ccc(Br)cc2s1)c1ccco1	none
CCOC(=O)C1=CCN(S(=O)(=O)c2ccccc2C)C1c1ccc(Cl)c(Cl)c1 (stereo unspecified)	none (no result: Mdm2 MdmX PPI, tim10-1 inh, tim23-1 inh, TIM10 inh)
CC(C)C(=O)N1CCC2(CC1)Oc1ccc(F)cc1C(=O)C21CC(c2ccc(Cl)cc2)=NO1 (stereo unspecified)	tim10-1 inh 47 | tim10-1 conf inactive
CCc1ccc(-c2cc(C)no2)cc1S(=O)(=O)NCc1ccccc1OC	tim10-1 inh 41 | tim10-1 conf inactive
CCc1nc2ccc(C(=O)N3CCN(c4cccc(C(F)(F)F)c4)CC3)cc2nc1CC	tim10-1 inh 42.1 | tim10-1 conf inactive
CCc1nc2c(OCc3cc(Cl)cc(Cl)c3)cccn2c1N(C)C(=O)Nc1ccccc1OC	none (no result: Mdm2 MdmX PPI, tim10-1 inh, tim23-1 inh, TIM10 inh)
Cc1cc(O)c(C(C[N+](=O)[O-])c2ccc(Cl)cc2Cl)c(=O)o1 (stereo unspecified)	tim10-1 inh 43 | tim10-1 conf inactive
C/C(CC(=O)Nc1ccc(N(C)C)cc1)=N\NC(=O)c1ccccn1	tim10-1 inh 49.4 | tim10-1 conf 32.0
CN(CC(=O)Nc1cc(S(=O)(=O)N2CCCC2)ccc1Cl)Cc1nc2ccccc2c(=O)[nH]1	none (no result: Mdm2 MdmX PPI, tim10-1 inh, tim23-1 inh, TIM10 inh)
Clc1ccc(-c2nn3c(C4COc5ccccc5O4)nnc3s2)cc1 (stereo unspecified)	tim10-1 inh 56 | tim10-1 conf 38
CSc1ccc(S(=O)(=O)NCc2ccc(C)cc2)cc1	tim10-1 inh 44 | tim10-1 conf 37
O=C1C2C3C=CC(CO)(O3)C2C(=O)N1c1ccc(-c2ccccc2)cc1 (stereo unspecified)	tim10-1 inh 95 (no result: MPTP block) | tim10-1 conf 97
COc1ccc(C2=Nc3ccccc3N(C(=O)c3ccncc3)C2C(=O)NC(C)(C)C)cc1 (stereo unspecified)	none (no result: Mdm2 MdmX PPI, tim10-1 inh, tim23-1 inh, TIM10 inh)
O=C(CCN1C(=O)/C(=C/c2ccccc2Cl)SC1=S)N1CCOCC1	none
O=C(CC(=O)c1ccccc1)CS(=O)(=O)c1ccccc1	none (no result: Mdm2 MdmX PPI, tim10-1 inh, tim23-1 inh, TIM10 inh)
COc1ccc(-c2nn(-c3ccccc3)cc2CNC[C@H]2O[C@@H](n3cnc4c(=O)[nH]c(N)nc43)[C@H](O)[C@@H]2O)cc1	none (no result: Mdm2 MdmX PPI, tim10-1 inh, tim23-1 inh, TIM10 inh)
OCCC#Cc1c(-c2ccsc2)sc2ccccc12	tim10-1 inh 46.4 | tim10-1 conf inactive
C[C@@H]1CCCCO[C@H](CN(C)C(=O)Nc2ccc3c(c2)OCO3)[C@@H](C)CN([C@H](C)CO)C(=O)c2cc(NS(=O)(=O)c3ccc(F)cc3)ccc2O1	none (no result: Mdm2 MdmX PPI, tim10-1 inh, tim23-1 inh, TIM10 inh)
CC(C)(C)c1ccc(C(=O)c2cn[nH]c2-c2ccccc2O)cc1	tim10-1 inh 45 | tim10-1 conf 35
CN(C)CCCN(C(=O)COc1ccc(Cl)cc1)c1nc2cc3c(cc2s1)OCO3	none
CC(C)C(=O)N1CCC2(CC1)Oc1ccc(Cl)cc1C(=O)C21CC(c2ccccc2)=NO1 (stereo unspecified)	tim10-1 inh 53 | tim10-1 conf inactive
Cc1ccn2c(C(=O)N/N=C\c3cccs3)c(C)nc2c1	none
Cc1nn(-c2ccccc2)c(Cl)c1/C=N/Nc1ccc(S(=O)(=O)Nc2ccccc2C(=O)O)cc1[N+](=O)[O-]	tim10-1 inh 42 | tim10-1 conf 36
Cc1ccccc1NC(=S)N1CCC(C(=O)c2ccc(F)cc2)CC1	tim10-1 inh 41.6 | tim10-1 conf inactive
